Laboratory results from PubChem BioAssay (NCI).
This is part of a sample that, as a whole, favours compounds with a hit. Of some 83,000 tested, about 20% had one in any assay.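 Interpretation: 100, growth as untreated; towards 0, rising growth inhibition; 0, no net growth; 0 to -100, cell death. Compounds scoring below 10 were considered active.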 A number with no mark means an inactive call. The source made the active and inactive calls.

What follows are compounds tested on IGROV1 ovarian (assay: NCI-60 one-dose screen, 48 h (100 = growth as untreated, 0 = no growth, -100 = all killed)). Details: 10 µM unless noted.
With `COC(=O)c1c(C)nc(C)c2c1C(=O)C=C(NCc1ccccc1)C2=O` the growth was 66.7%. `COc1ccc2[nH]cc(-c3nonc3-c3c[nH]c4ccc(Br)cc34)c2c1` gave a growth of 65.3%. For `C=C(C)[C@@H]1CC[C@]2(COC3CCCCO3)CC[C@]3(C)[C@H](CC[C@@H]4[C@@]5(C)C=C(C=O)C(=O)C(C)(C)[C@@H]5CC[C@]43C)[C@@H]12` (stereo partly specified), the growth was -64.8% (active). `CCOc1ncc([N+](=O)[O-])c(OCC)n1` was tested, and the growth was 107%. `c1ccc(-c2c(-c3ccccc3)[n+](Cc3ccc4ccccc4c3)cn2Cc2ccc3ccccc3c2)cc1` was tested, and the growth was -73.8% (active). `Cn1cc(-c2csc(-c3cn(CCCN4CCOCC4)c4ccc(F)cc34)n2)c2cccnc21` gave a growth of 76.3%. With `Cc1cn(C)cn1` the growth was 117%. `COC(=O)c1sccc1-c1cc(O)c(C(=O)Nc2ccccc2)s1` was tested, and the growth was 95%. In the case of `CCCCCc1ccc(S(=O)(=O)Nc2ccc3nc(N)oc3c2)cc1`, the growth is reported as 68.4%. For `COc1ccc2c(O)c(/C=C3\N=Nc4ncccc43)oc2c1C[C@@H]1CCNC[C@H]1F`, the growth was -2.07% (active). `CCN(CC)CCCC(Cc1ccccc1)Nc1c2ccc(Cl)cc2nc2ccc(OC)cc12` (stereo unspecified) gave a growth of 32.7%. Work on `CNCC[C@H](Oc1cccc2ccccc12)c1cccs1` yielded a growth of 84.7%. Work on `CCOC(=O)c1cnn(CC(C)O)c1NC(=O)NCc1cccc(F)c1` (stereo unspecified) yielded a growth of 95.5%. Work on `N#Cc1ccc(/C=C/c2cn(-c3ccccc3)nc2-c2cccc([N+](=O)[O-])c2)cc1` yielded a growth of 51.2%. `O=C(/C=C/c1ccco1)Nc1ncc(Cc2cc(Cl)ccc2Cl)s1` showed a growth of 21.3%. For `CCOC(=O)c1nnn(Cc2cc(=O)oc3ccc(O)cc23)c1C`, the growth was 106%. In the case of `CC1(C)CC[C@]23CC[C@]4(C)[C@H](CC[C@@H]5[C@@]6(C)C/C(=C/O)C(=O)C(C)(C)[C@@H]6CC[C@]54C)[C@H]2[C@H]1OC3`, the growth is reported as 106%. Compound `COC(=O)c1nc(-c2ccccc2)oc1S(=O)(=O)N1CCCC(C)C1` (stereo unspecified) has a growth of 64%. `Cc1ccc2c(/C=C/C(=O)c3cc(CN4CCOCC4)c(O)c4nc(C)ccc34)cc(CN3CCOCC3)c(O)c2n1` was tested, and the growth was 2.95% (active). With `CCN1C(=O)N(CC)C2C1NN=c1s/c(=C\c3ccc(OC)cc3)c(=O)n12` (stereo unspecified) the growth was 19.6%. For `COc1ccc(C/C(C)=C(\c2ccc(Cl)cc2)c2ccc(OCCN3CCCC3)cc2)cc1`, the growth was 69%. In the case of `CCN(CC)CCOc1ccc(Nc2ncc3cc(-c4c(Cl)cccc4Cl)c(=O)n(CCOC)c3n2)cc1`, the growth is reported as -21.9% (active). In the case of `O=C(O)c1cn(C2CC2)c2cc(N3CCN(C(=O)N4CCOCC4)CC3)c(F)cc2c1=O`, the growth is reported as 94%. `Clc1ccc(-c2nc(C(Cl)Cl)nc3cc(-c4ccccc4)nn23)cc1` was tested, and the growth was 54.8%. `c1cc(OCCN2CCCCCC2)ccc1CNc1ccc2nc(CCC3CCCCC3)[nH]c2c1` showed a growth of 43.2%. For `CN(C)CCCC1(c2ccc(F)cc2)OCc2cc(-c3csc4ccccc34)ccc21` (stereo unspecified), the growth was -31.1% (active). `C(=C(\C1=NCCN1)n1ccc2ccccc21)/c1ccccc1` showed a growth of 93.4%. Work on `COc1ccc(C/C(C)=C(\c2ccc(Cl)cc2)c2ccc(OCCCN(C)C)cc2)cc1` yielded a growth of 62.8%. `Cc1ccc(S(=O)(=O)c2nc(-c3ccccc3)oc2SCC(N)=O)cc1` gave a growth of 101%. Work on `CCCCn1c(NC(C)=O)c(S(=O)(=O)c2ccccc2)c2nc3ccccc3nc21` yielded a growth of 76.3%. In the case of `Cc1ccc(Cc2cnc(NC(=O)/C=C/c3ccc(C)o3)s2)cc1`, the growth is reported as 42.2%. `CCN(CC)CCOc1ccc(C(=O)/C=C\c2ccc(Cl)cc2Cl)cc1` showed a growth of 32.2%. `O=C(/C=C/C12c3ccccc3C(c3ccccc31)C1C(=O)NC(=O)C12)c1ccco1` (stereo unspecified) was tested, and the growth was 26.5%. In the case of `CCOC(=O)C1=C(CC(O)c2ccc(OC)cc2OC)NC(=O)NC1c1ccccc1` (stereo unspecified), the growth is reported as 118%. In the case of `COc1ccc2c(c1)CC[C@@H]1[C@@H]2CC[C@]2(C)c3c(cc(C#N)c4c3sc3ccccc34)C[C@@H]12`, the growth is reported as 101%. `COc1ccc(-c2cn(Cc3cc4ccccc4s3)nn2)cc1OCCN1CCCCC1` gave a growth of 80.8%. For `Cc1ncc(C(=O)Nc2ccc(CN3CCN(C)CC3)c(C(F)(F)F)c2)cc1C#Cc1cnc(N)c2ccc(C#N)cc12`, the growth was -43.9% (active). With `Cc1sc2nc(NCCN)[nH]c(=O)c2c1C` the growth was 100%. With `C#CCOc1cccc(Nc2ncnc3cc(NC(=O)CCl)ccc23)c1` the growth was -64.6% (active). Work on `COc1cc(-c2ccc(-c3ccc(C(=N)N)cc3)s2)cc(OC)c1OC` yielded a growth of 62.6%.

The compounds below were run on OVCAR-3 ovarian in the same assay as above. Details: 10 µM unless noted.
With `COC(=O)c1c(C)nc(C)c2c1C(=O)C=C(NCc1ccccc1)C2=O` the growth was 44.1%. With `COc1ccc2[nH]cc(-c3nonc3-c3c[nH]c4ccc(Br)cc34)c2c1` the growth was 62.6%. For `C=C(C)[C@@H]1CC[C@]2(COC3CCCCO3)CC[C@]3(C)[C@H](CC[C@@H]4[C@@]5(C)C=C(C=O)C(=O)C(C)(C)[C@@H]5CC[C@]43C)[C@@H]12` (stereo partly specified), the growth was -65.1% (active). Compound `CCOc1ncc([N+](=O)[O-])c(OCC)n1` has a growth of 124%. For `c1ccc(-c2c(-c3ccccc3)[n+](Cc3ccc4ccccc4c3)cn2Cc2ccc3ccccc3c2)cc1`, the growth was -91.1% (active). Work on `Cn1cc(-c2csc(-c3cn(CCCN4CCOCC4)c4ccc(F)cc34)n2)c2cccnc21` yielded a growth of 77.6%. `COC(=O)c1sccc1-c1cc(O)c(C(=O)Nc2ccccc2)s1` was tested, and the growth was 96.2%. `CCCCCc1ccc(S(=O)(=O)Nc2ccc3nc(N)oc3c2)cc1` gave a growth of 64.5%. `COc1ccc2c(O)c(/C=C3\N=Nc4ncccc43)oc2c1C[C@@H]1CCNC[C@H]1F` was tested, and the growth was -17.9% (active). `CCN(CC)CCCC(Cc1ccccc1)Nc1c2ccc(Cl)cc2nc2ccc(OC)cc12` (stereo unspecified) showed a growth of 77.4%. In the case of `CNCC[C@H](Oc1cccc2ccccc12)c1cccs1`, the growth is reported as 86.9%. Compound `CCOC(=O)c1cnn(CC(C)O)c1NC(=O)NCc1cccc(F)c1` (stereo unspecified) has a growth of 107%. `N#Cc1ccc(/C=C/c2cn(-c3ccccc3)nc2-c2cccc([N+](=O)[O-])c2)cc1` gave a growth of 70%. In the case of `O=C(/C=C/c1ccco1)Nc1ncc(Cc2cc(Cl)ccc2Cl)s1`, the growth is reported as -44% (active). For `CCOC(=O)c1nnn(Cc2cc(=O)oc3ccc(O)cc23)c1C`, the growth was 107%. `CC1(C)CC[C@]23CC[C@]4(C)[C@H](CC[C@@H]5[C@@]6(C)C/C(=C/O)C(=O)C(C)(C)[C@@H]6CC[C@]54C)[C@H]2[C@H]1OC3` was tested, and the growth was 121%. For `COC(=O)c1nc(-c2ccccc2)oc1S(=O)(=O)N1CCCC(C)C1` (stereo unspecified), the growth was 48.9%. In the case of `Cc1ccc2c(/C=C/C(=O)c3cc(CN4CCOCC4)c(O)c4nc(C)ccc34)cc(CN3CCOCC3)c(O)c2n1`, the growth is reported as -13.2% (active). `CCN1C(=O)N(CC)C2C1NN=c1s/c(=C\c3ccc(OC)cc3)c(=O)n12` (stereo unspecified) was tested, and the growth was -16.5% (active). In the case of `COc1ccc(C/C(C)=C(\c2ccc(Cl)cc2)c2ccc(OCCN3CCCC3)cc2)cc1`, the growth is reported as 93.1%. `CCN(CC)CCOc1ccc(Nc2ncc3cc(-c4c(Cl)cccc4Cl)c(=O)n(CCOC)c3n2)cc1` was tested, and the growth was -22% (active). `O=C(O)c1cn(C2CC2)c2cc(N3CCN(C(=O)N4CCOCC4)CC3)c(F)cc2c1=O` gave a growth of 109%. With `c1cc(OCCN2CCCCCC2)ccc1CNc1ccc2nc(CCC3CCCCC3)[nH]c2c1` the growth was 77.3%. `C(=C(\C1=NCCN1)n1ccc2ccccc21)/c1ccccc1` showed a growth of 104%. With `COc1ccc(C/C(C)=C(\c2ccc(Cl)cc2)c2ccc(OCCCN(C)C)cc2)cc1` the growth was 79.4%. `Cc1ccc(S(=O)(=O)c2nc(-c3ccccc3)oc2SCC(N)=O)cc1` was tested, and the growth was 94.9%. Compound `CCCCn1c(NC(C)=O)c(S(=O)(=O)c2ccccc2)c2nc3ccccc3nc21` has a growth of 95.7%. With `Cc1ccc(Cc2cnc(NC(=O)/C=C/c3ccc(C)o3)s2)cc1` the growth was -8.25% (active). In the case of `CCN(CC)CCOc1ccc(C(=O)/C=C\c2ccc(Cl)cc2Cl)cc1`, the growth is reported as 9.56% (active). Compound `O=C(/C=C/C12c3ccccc3C(c3ccccc31)C1C(=O)NC(=O)C12)c1ccco1` (stereo unspecified) has a growth of 11.7%. `CCOC(=O)C1=C(CC(O)c2ccc(OC)cc2OC)NC(=O)NC1c1ccccc1` (stereo unspecified) gave a growth of 109%. Compound `COc1ccc2c(c1)CC[C@@H]1[C@@H]2CC[C@]2(C)c3c(cc(C#N)c4c3sc3ccccc34)C[C@@H]12` has a growth of 108%. Compound `Cc1ncc(C(=O)Nc2ccc(CN3CCN(C)CC3)c(C(F)(F)F)c2)cc1C#Cc1cnc(N)c2ccc(C#N)cc12` has a growth of 25%. `Cc1sc2nc(NCCN)[nH]c(=O)c2c1C` showed a growth of 96.7%. In the case of `C#CCOc1cccc(Nc2ncnc3cc(NC(=O)CCl)ccc23)c1`, the growth is reported as -76.7% (active). `COc1cc(-c2ccc(-c3ccc(C(=N)N)cc3)s2)cc(OC)c1OC` was tested, and the growth was 46%.
